Results published in PubChem BioAssay (NCI).
The panel holds about 83,000 compounds, 20% with a hit somewhere; the sample as a whole holds those more often.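 The test compound was applied at a single concentration to cells in 96-well plates for 48 hours, and percent growth was recorded.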 The source made the active and inactive calls. Rule for the calls: active = growth percent below 10; inactive = the rest.

What was measured:
Test in all cases: NCI-60 one-dose screen, 48 h (100 = growth as untreated, 0 = no growth, -100 = all killed)
Conditions in all cases: 10 µM unless noted
SR leukemia = system: SR leukemia
RPMI-8226 leukemia = system: RPMI-8226 leukemia
OVCAR-8 ovarian = system: OVCAR-8 ovarian
OVCAR-5 ovarian = system: OVCAR-5 ovarian
OVCAR-4 ovarian = system: OVCAR-4 ovarian
SK-OV-3 ovarian = system: SK-OV-3 ovarian
IGROV1 ovarian = system: IGROV1 ovarian
OVCAR-3 ovarian = system: OVCAR-3 ovarian
HS 578T breast = system: HS 578T breast
NCI/ADR-RES ovarian = system: NCI/ADR-RES ovarian

Measured: growth

CCN(CC)CCCC(Cc1ccccc1)Nc1c2ccc(Cl)cc2nc2ccc(OC)cc12 (stereo not given)
inactive: OVCAR-8 ovarian 36.4% | OVCAR-5 ovarian 71.1% | OVCAR-4 ovarian 30.8% | SK-OV-3 ovarian 101% | IGROV1 ovarian 32.7% | OVCAR-3 ovarian 77.4% | HS 578T breast 52.2% | NCI/ADR-RES ovarian 45%
active: SR leukemia -27.4% | RPMI-8226 leukemia -6.17%

CC(=O)Nc1sc2c(c1-c1nc3ccccc3s1)CNC2
active: SR leukemia 6%
inactive: RPMI-8226 leukemia 19.1% | OVCAR-8 ovarian 23.4% | OVCAR-5 ovarian 41.8% | OVCAR-4 ovarian 33.4% | SK-OV-3 ovarian 15.9% | IGROV1 ovarian 13.5% | OVCAR-3 ovarian 36.3% | HS 578T breast 51.3% | NCI/ADR-RES ovarian 23.2%

O=C(N/N=C/c1ccc(Cl)cc1)c1ccc(NC(=O)c2ccccn2)cc1
active: OVCAR-4 ovarian -77.6% | OVCAR-3 ovarian 0.827%
inactive: SR leukemia 43.3% | RPMI-8226 leukemia 62.1% | OVCAR-8 ovarian 46.1% | OVCAR-5 ovarian 67.6% | SK-OV-3 ovarian 53.9% | IGROV1 ovarian 30.9% | HS 578T breast 53.9% | NCI/ADR-RES ovarian 53.2%

COc1ccc(Nc2ncc(I)c(NCCCNC(=O)C3CCC3)n2)cc1
inactive: RPMI-8226 leukemia 11.4% | OVCAR-8 ovarian 19.3% | OVCAR-4 ovarian 42.2% | HS 578T breast 17.1% | NCI/ADR-RES ovarian 22.2%
active: SR leukemia 0.641% | OVCAR-5 ovarian 3.96% | SK-OV-3 ovarian -3.33% | IGROV1 ovarian -20.8% | OVCAR-3 ovarian -40.4%

Cc1ccc(-c2csc(NC(=O)CSc3nc(N)cc(N)n3)n2)cc1
inactive: SR leukemia 42.9% | RPMI-8226 leukemia 44% | OVCAR-8 ovarian 71% | OVCAR-5 ovarian 91.2% | OVCAR-4 ovarian 64% | SK-OV-3 ovarian 88% | IGROV1 ovarian 74.1% | OVCAR-3 ovarian 73.2% | HS 578T breast 87.6% | NCI/ADR-RES ovarian 51.8%

CCCCCc1ccc(S(=O)(=O)Nc2cc(-c3csc(NC(C)=O)n3)ccc2N2CCN(C)CC2)cc1
active: RPMI-8226 leukemia -28.7%
inactive: SR leukemia 14.1% | OVCAR-8 ovarian 70.1% | OVCAR-5 ovarian 85.3% | OVCAR-4 ovarian 66% | SK-OV-3 ovarian 92.6% | IGROV1 ovarian 62.1% | OVCAR-3 ovarian 75.6% | HS 578T breast 67.3% | NCI/ADR-RES ovarian 61.2%

O=C(NCCNC(c1ccccc1)C(NCCNC(=O)c1ccccc1)c1ccccc1)c1ccccc1 (stereo not given)
inactive: SR leukemia 50.2% | RPMI-8226 leukemia 90.1% | OVCAR-8 ovarian 78.9% | OVCAR-5 ovarian 83.8% | OVCAR-4 ovarian 91.3% | SK-OV-3 ovarian 99.9% | IGROV1 ovarian 82.4% | OVCAR-3 ovarian 116% | HS 578T breast 115% | NCI/ADR-RES ovarian 76.6%

O=CCCCOCc1ccccc1
inactive: SR leukemia 96% | RPMI-8226 leukemia 100% | OVCAR-8 ovarian 103% | OVCAR-5 ovarian 101% | OVCAR-4 ovarian 98.6% | SK-OV-3 ovarian 99.9% | IGROV1 ovarian 101% | OVCAR-3 ovarian 110% | HS 578T breast 92.9% | NCI/ADR-RES ovarian 97.4%

O=C(/C=C/C12c3ccccc3C(c3ccccc31)C1C(=O)NC(=O)C12)c1ccco1 (stereo not given)
inactive: SR leukemia 13% | OVCAR-5 ovarian 44.3% | OVCAR-4 ovarian 53.4% | SK-OV-3 ovarian 42.7% | IGROV1 ovarian 26.5% | OVCAR-3 ovarian 11.7% | HS 578T breast 31.4% | NCI/ADR-RES ovarian 42.3%
active: RPMI-8226 leukemia -7.21% | OVCAR-8 ovarian 5.8%

COc1cc(C[C@H]2COc3cc(O)cc(O)c3C2=O)ccc1O
inactive: SR leukemia 19% | RPMI-8226 leukemia 18.2% | OVCAR-8 ovarian 28.1% | OVCAR-5 ovarian 101% | OVCAR-4 ovarian 63.1% | SK-OV-3 ovarian 29.2% | IGROV1 ovarian 41.3% | OVCAR-3 ovarian 14.1% | HS 578T breast 13.7% | NCI/ADR-RES ovarian 20.9%

CCOC(=O)NCCCC(=O)NCCc1ccccc1
inactive: SR leukemia 106% | RPMI-8226 leukemia 110% | OVCAR-8 ovarian 104% | OVCAR-5 ovarian 118% | OVCAR-4 ovarian 107% | SK-OV-3 ovarian 108% | IGROV1 ovarian 106% | OVCAR-3 ovarian 108% | HS 578T breast 106% | NCI/ADR-RES ovarian 104%

COC(=O)/C=C1/SC(=NCc2ccccc2)N(CCc2c[nH]c3ccccc23)C1=O
inactive: SR leukemia 29.8% | RPMI-8226 leukemia 52.4% | OVCAR-8 ovarian 67.6% | OVCAR-5 ovarian 110% | OVCAR-4 ovarian 78.1% | SK-OV-3 ovarian 111% | IGROV1 ovarian 92.1% | OVCAR-3 ovarian 79.1% | HS 578T breast 79.7% | NCI/ADR-RES ovarian 80.6%

CC/C(=C(/c1ccc(O)cc1)c1ccc(OCCN2CCCCC2)cc1)c1ccc(OC)cc1
active: SR leukemia -23.3%
inactive: RPMI-8226 leukemia 62.6% | OVCAR-8 ovarian 91.5% | OVCAR-5 ovarian 90.9% | OVCAR-4 ovarian 90.4% | SK-OV-3 ovarian 99.3% | IGROV1 ovarian 85.3% | OVCAR-3 ovarian 66.1% | HS 578T breast 92.2% | NCI/ADR-RES ovarian 77.6%

Cn1cc(-c2csc(-c3cn(CCCN4CCOCC4)c4ccc(F)cc34)n2)c2cccnc21
inactive: SR leukemia 48.4% | RPMI-8226 leukemia 34.8% | OVCAR-8 ovarian 47.6% | OVCAR-5 ovarian 73% | OVCAR-4 ovarian 56.6% | SK-OV-3 ovarian 80% | IGROV1 ovarian 76.3% | OVCAR-3 ovarian 77.6% | HS 578T breast 46.6% | NCI/ADR-RES ovarian 53.8%

COc1ccc(C2[C@@H](c3ccccc3)C(=O)N2c2cc(OC)c(OC)c(OC)c2)cc1F (stereo not given in full)
inactive: OVCAR-5 ovarian 65.1% | OVCAR-4 ovarian 59% | IGROV1 ovarian 18.8% | HS 578T breast 31.3% | NCI/ADR-RES ovarian 11.9%
active: SR leukemia -6.55% | RPMI-8226 leukemia 6.59% | OVCAR-8 ovarian 1.85% | SK-OV-3 ovarian 4.86% | OVCAR-3 ovarian 9.25%

CN(C)CCC(=O)C1CC1
inactive: SR leukemia 97.3% | RPMI-8226 leukemia 101% | OVCAR-8 ovarian 106% | OVCAR-5 ovarian 100% | OVCAR-4 ovarian 108% | SK-OV-3 ovarian 110% | IGROV1 ovarian 92.3% | OVCAR-3 ovarian 105% | HS 578T breast 111% | NCI/ADR-RES ovarian 98.3%

COCC(=O)Oc1cc(-c2ccc(C)cc2C)c(OC(=O)COC)c(-c2ccc(C)cc2C)c1
inactive: SR leukemia 20.6% | RPMI-8226 leukemia 34.2% | OVCAR-8 ovarian 59.5% | OVCAR-5 ovarian 38.1% | OVCAR-4 ovarian 50.5% | SK-OV-3 ovarian 66.2% | IGROV1 ovarian 50.1% | OVCAR-3 ovarian 51.9% | HS 578T breast 55% | NCI/ADR-RES ovarian 68.2%

O=Nc1ccc(NC(=O)Nc2ccc([N+](=O)[O-])cc2)cc1
inactive: SR leukemia 81.1% | RPMI-8226 leukemia 44.1% | OVCAR-8 ovarian 91.5% | OVCAR-5 ovarian 122% | OVCAR-4 ovarian 87.1% | SK-OV-3 ovarian 102% | IGROV1 ovarian 99.5% | OVCAR-3 ovarian 98.4% | HS 578T breast 91.6% | NCI/ADR-RES ovarian 91.6%

C#CCOc1cccc(Nc2ncnc3c2ncn3C2CCN(C(=O)CCl)C2)c1 (stereo not given)
active: SR leukemia -23.8% | RPMI-8226 leukemia -49.8% | OVCAR-8 ovarian 5.81% | OVCAR-5 ovarian -88.4% | OVCAR-4 ovarian -51.7% | IGROV1 ovarian -58.3% | OVCAR-3 ovarian -90.9%
inactive: SK-OV-3 ovarian 48.4% | HS 578T breast 14% | NCI/ADR-RES ovarian 15.7%

Nc1cccc(-c2ccc(COc3ccc(CC4SC(=O)NC4=O)cc3)cc2)c1 (stereo not given)
inactive: SR leukemia 26.8% | RPMI-8226 leukemia 53.8% | OVCAR-8 ovarian 70.1% | OVCAR-5 ovarian 92.2% | OVCAR-4 ovarian 56.4% | SK-OV-3 ovarian 62.1% | IGROV1 ovarian 57.5% | OVCAR-3 ovarian 49.9% | HS 578T breast 59.8% | NCI/ADR-RES ovarian 47.1%

CS(=O)/C(C#N)=C\C=C\c1cccc(Cl)c1 (stereo not given)
inactive: OVCAR-8 ovarian 26.3% | OVCAR-5 ovarian 34.1% | OVCAR-4 ovarian 34.7% | SK-OV-3 ovarian 43.7% | IGROV1 ovarian 23.4% | OVCAR-3 ovarian 10.6% | HS 578T breast 43.2%
active: SR leukemia 6.39% | RPMI-8226 leukemia 2.54% | NCI/ADR-RES ovarian -44.1%

O=C1/C(=C/c2cccc(Br)c2)COc2ccc(O)cc21
active: SR leukemia 4.39% | RPMI-8226 leukemia -27.3%
inactive: OVCAR-8 ovarian 54.1% | OVCAR-5 ovarian 89.8% | OVCAR-4 ovarian 83.4% | SK-OV-3 ovarian 115% | IGROV1 ovarian 78% | OVCAR-3 ovarian 49.1% | HS 578T breast 60.3% | NCI/ADR-RES ovarian 47.6%

Fc1cccc(CNc2c3ccccc3nc3ccccc23)c1
inactive: SR leukemia 19.1% | RPMI-8226 leukemia 10.1% | OVCAR-8 ovarian 36% | OVCAR-5 ovarian 43.8% | OVCAR-4 ovarian 30.5% | SK-OV-3 ovarian 51.1% | IGROV1 ovarian 25.6% | OVCAR-3 ovarian 67% | HS 578T breast 63.9% | NCI/ADR-RES ovarian 30.1%

Clc1cccc(C2Cc3cnccc3-c3[nH]c4ccncc4c32)c1 (stereo not given)
inactive: SR leukemia 36.5% | RPMI-8226 leukemia 14.1% | OVCAR-8 ovarian 56.4% | OVCAR-5 ovarian 86.4% | OVCAR-4 ovarian 36.2% | SK-OV-3 ovarian 50.9% | IGROV1 ovarian 52.7% | OVCAR-3 ovarian 42.2% | HS 578T breast 85% | NCI/ADR-RES ovarian 47.7%

O=C(/C=C/c1ccccc1)c1cccc2ccccc12
active: SR leukemia 8.29% | RPMI-8226 leukemia 6.78%
inactive: OVCAR-8 ovarian 19.9% | OVCAR-5 ovarian 103% | OVCAR-4 ovarian 41.3% | SK-OV-3 ovarian 62.2% | IGROV1 ovarian 47.3% | OVCAR-3 ovarian 22.4% | HS 578T breast 32.1% | NCI/ADR-RES ovarian 24.9%

COC(=O)c1ccc2cc(OC)c(OC)cc2c1
inactive: SR leukemia 91.5% | RPMI-8226 leukemia 101% | OVCAR-8 ovarian 104% | OVCAR-5 ovarian 101% | OVCAR-4 ovarian 113% | SK-OV-3 ovarian 118% | IGROV1 ovarian 118% | OVCAR-3 ovarian 112% | HS 578T breast 105% | NCI/ADR-RES ovarian 107%

C[N+]1=C(/C=C/c2ccccc2Cl)C(C)(C)c2ccccc21
inactive: SR leukemia 18.2% | RPMI-8226 leukemia 66.9% | OVCAR-8 ovarian 90.8% | OVCAR-5 ovarian 100% | OVCAR-4 ovarian 96.1% | SK-OV-3 ovarian 94.3% | IGROV1 ovarian 90.6% | OVCAR-3 ovarian 78.3% | HS 578T breast 102% | NCI/ADR-RES ovarian 101%
